Assay outcomes deposited in PubChem by The Scripps Research Institute Molecular Screening Center.
An excerpt weighted towards active compounds, which were near 3.5% of everything screened.
FBW7 activator: activators of human E3 ligase FBW7; actives 0.13% (n = 650,000); AlphaScreen FBW7–phospho-cyclin E peptide binding, activator screen; normalized activity (activation), % at 26.1 µM; Q969H0; in the data active = normalized activity above about 1.9%;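 also: purified mutant Fbw7 with reduced substrate affinity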
TEAD-YAP block: TEAD-YAP interaction inhibition; HEK-TIYL cells, TEAD-Gal4/YAP UAS-luciferase luminescence; actives 1.4% (n = 640,000); inhibition, % at 9.12 µM; in the data active = inhibition above about 32%;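 also: 0% = median of test compound wells and 100% = reference inhibitor wells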
MITF primary: inhibitors of human MITF; O75030; inhibition, % at 2.6 µM; AlphaScreen MITF homodimerization, bead proximity signal; actives 0.91% (n = 650,000); AID 1259374; in the data active = inhibition above about 50%;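 also: 0% = vehicle wells with protein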
GPR151 activ: activators of human GPR151; AID 1508602; actives 1% (n = 650,000); Q8TDV0; activation, % at 11.2 µM; PathHunter beta-arrestin GPR151 cells, luminescence; in the data active = activation above about 4.9%;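 also: 0% = median of compound wells and 100% = cells with positive control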
Target sequence (Q8TDV0 whole entry, looked up): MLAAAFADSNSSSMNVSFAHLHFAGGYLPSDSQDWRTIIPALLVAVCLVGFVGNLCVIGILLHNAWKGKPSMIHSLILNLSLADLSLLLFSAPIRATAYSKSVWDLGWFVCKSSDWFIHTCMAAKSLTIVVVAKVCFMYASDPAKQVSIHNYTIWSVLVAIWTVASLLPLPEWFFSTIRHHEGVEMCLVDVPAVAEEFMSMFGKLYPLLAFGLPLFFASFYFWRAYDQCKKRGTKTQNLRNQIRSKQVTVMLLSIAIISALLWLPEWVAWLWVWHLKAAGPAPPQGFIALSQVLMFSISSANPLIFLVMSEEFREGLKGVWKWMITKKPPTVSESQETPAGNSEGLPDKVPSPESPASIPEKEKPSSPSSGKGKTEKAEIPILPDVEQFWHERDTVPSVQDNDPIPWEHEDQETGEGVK
Starred values were filed as active, the others as inactive; . = not tested or not shown.

SMILES	FBW7 activator	TEAD-YAP block	MITF primary	GPR151 activ
O=S(=O)(c1ccc(F)cc1)N1CCN(C2CCCCCC2)CC1	0	-9	32	-1
CCCS(=O)(=O)N1CCN(Cc2ccc(SC)cc2)CC1	0	13	44	2
CC(c1ccon1)N(C)C(=O)c1cc(COc2cccc3cnccc23)on1 (stereo not given)	0	34*	14	-1
O=C1/C(=C\C=C/c2ccco2)C(C(F)(F)F)=NN1c1ccccc1	0	5	65*	-1
Cc1ccc(C(=O)N2CCCC(CCC(=O)N3CCN(c4ccccn4)CC3)C2)cc1C (stereo not given)	3.6*	3	4	-1
COc1cccc(/C=N\NC(=O)CNc2ccc(C)cc2)c1O	0	-3	-24	0
CCOc1cc(/C=N/n2cnnc2)cc(I)c1O	0	-2	65*	1
CCc1ccc2nc(SCC(=O)OC)c(C#N)cc2c1	0	-61	5	1
O=C(O)COc1ccccc1/C=C1\C(=O)NC(=O)N(c2cccc([N+](=O)[O-])c2)C1=O	0	0	55*	-2
CC(=O)c1ccc(N=Nc2ccc(O)cc2)cc1	0	99*	16	-8
CC(C)(C)c1ccc(O)c(/C=N/NC(=O)c2ccc3c(c2)OCCO3)c1	0	45*	29	0
COc1ccc(-n2[nH]c(C)c(N=O)c2=O)cc1	0	39*	3	1
COc1ccc(C2CC(=O)c3c([nH]c(C(=O)OCCOC(C)C)c3C)C2)cc1OC (stereo not given)	0	32*	10	1
C#CCCCO/N=C1\C[C@@H](O)[C@@H](O)[C@@H]2[C@@H]3C(=O)N(C4CCCCC4)C(=O)[C@@H]3CC[C@H]12	0	.	1	-1
Cc1ccc(-c2cnn(-c3ccc(C(=O)O)cc3)c2)cc1	0	42*	-2	-11
COc1ccc(NC(=O)C(c2ccc(OC)cc2)N(Cc2ccco2)C(=O)Cc2cccs2)cc1 (stereo not given)	0	-4	1	0
CC(=O)Nc1ccc(N2C(=O)CC(N3CCC(C(N)=O)CC3)C2=O)cc1 (stereo not given)	0	11	-1	1
O=[N+]([O-])c1ccc(-c2nc(-c3ccccc3Cl)no2)cc1	0	0	-7	1
COc1ccc(Nc2nc(NCc3ccccc3)c3ccccc3n2)cc1	0	44*	3	0
CCCCC(=O)Nc1ccccc1-c1nnn(CC(=O)Nc2ccccc2)n1	0	-3	-5	1
CC1=CC(C)(C)N=C(Nc2nc(C)c3cc(C)cc(C)c3n2)N1	0	59*	-8	0
CC(C)c1ccc(-c2csc(NC(=O)c3ccnn3C)n2)cc1	0	57*	-22	2
N#CCCn1ncc2c1/C(=C/c1ccccc1)CC2	0	3	14	3
COc1ccc(S(=O)(=O)Nc2cc(Cl)ccc2OC)cc1	0	61*	3	-3
O=C1/C(=C/c2ccc(-c3ccc([N+](=O)[O-])cc3)o2)C=C(c2ccccc2)N1c1ccc(Cl)cc1	0	0	-1	-2
SMILES	FBW7 activator	TEAD-YAP block	MITF primary	GPR151 activ
O=C(Nc1cccc(C(=O)N2CCOCC2)c1)C(c1ccccc1)c1ccccc1	0	3	-1	0
C=CC(=O)Nc1ccc(Br)cc1	0	36*	6	-1
CN(C)C(=O)CSc1nnc(-c2ccco2)n1C	2.1*	5	17	-1
O=C(COc1ccc(F)cc1)Nc1ccc2c(c1)C(=O)NCCO2	0	42*	9	1
Cc1cccc(-c2n[nH]c(=S)n2-c2ccccc2)c1	0	49*	1	0
CC(C)(C)c1cc(C(=O)N/N=C/c2cc(Cl)ccc2O)n[nH]1	-1	76*	31	0
Cc1ccc(OCCCN2CCN(C)CC2)c(C(C)(C)C)c1	0	-1	31	1
Oc1ccc(/C=N/NC(=S)Nc2cccnc2)c(O)c1O	-1	-6	84*	-1
CS(=O)(=O)Nc1cccc(-c2ccnc(Nc3ccc(-c4ncn[nH]4)cc3)n2)c1	0	72*	9	-1
CN(C)c1ccc(/C=C2/C(=N)N3C(=NC2=O)SN=C3S(C)(=O)=O)cc1	0	4	3	0
Cc1ccc(/C=C/C2=NC(=C\c3ccc(Cl)c(Cl)c3)/C(=O)O2)cc1	1	-15	23	1
COc1ccc(OC)c(C=C2C(=O)OC(C)(c3ccccc3)OC2=O)c1 (stereo not given)	0	-8	22	1
CC(NC1CCN(c2cccc(NC(=O)c3ccncc3)c2)CC1)c1ccc(Cl)cc1 (stereo not given)	0	36*	16	0
CCOC(=O)c1cc(-c2cccnc2)nc2c1c(C)nn2-c1ccc(F)cc1	0	10	13	-1
COc1ccc(N(C(=O)CC2CCCCC2)C2C=CS(=O)(=O)C2)cc1 (stereo not given)	0	9	5	-1
CC(NC(=S)NC(=O)c1cccs1)C12CC3CC(CC(C3)C1)C2 (stereo not given)	0	8	12	0
CCNC(=O)c1c(-c2c(Cl)cccc2Cl)noc1C	0	-3	-18	-2
COC(=O)C(C)NC(=O)C(Cc1ccccc1)NC(C)=O (stereo not given)	0	-3	9	0
CCOc1ccccc1C1NC(=O)NC(C)=C1C(=O)OCc1ccc2c(c1)OCO2 (stereo not given)	0	7	19	-1
Cc1nn(CC(=O)N2CCC(C)CC2)c(=O)c2cc3ccsc3n12	0	-4	-2	-1
Cc1nc2c(ccc3nc(NC(=O)CCc4ccccc4)sc32)s1	0	48*	-8	2
NC(=O)N1CCn2c3c(c4cc(C5CCCCC5)ccc42)CCCC31 (stereo not given)	0	4	-2	2
O=C(c1cc2ccccn2n1)N1CCc2ccccc21	0	66*	-7	-5
Clc1ccc(CN2CCN(C3CCCC3)CC2)cc1	0	-6	45	1
O=S(=O)(Nc1ccccc1)c1ccc(NS(=O)(=O)c2ccc3ccccc3c2)cc1	0	2	3	-1
SMILES	FBW7 activator	TEAD-YAP block	MITF primary	GPR151 activ
Cc1ccc(-n2nc3c(c2NC(=O)c2cc([N+](=O)[O-])ccc2Cl)CS(=O)(=O)C3)cc1	0	16	5	2
Cc1ccc(N/C=C/C(=O)c2cccs2)cc1	0	81*	37	1
CC1(C)CC(=O)c2c(oc3c(Cl)cc(NS(=O)(=O)c4ccccc4)cc23)C1	0	13	10	1
Cc1nc2sccn2c1CN1CCCC(N(C)CCc2ccccc2)C1 (stereo not given)	0	43*	-1	1
Cc1ccc2nc(-c3ccc4ccccc4c3)cn2c1	0	94*	2	-6
O=C(N/N=C/C1CC2CCC1C2)c1cccc2ccccc12 (stereo not given)	0	37*	-7	0
OC1CCC(Nc2nc(Nc3ccc(N4CCOCC4)cc3)c3ncn(-c4ccccc4)c3n2)CC1 (stereo not given)	0	38*	21	1
CN1CCN(CCCCOc2cccc(C(F)(F)F)c2)CC1	0	1	24	0
c1cc(-n2cnc3c(NCCN4CCOCC4)nc(Nc4ccc(N5CCOCC5)cc4)nc32)cs1	0	62*	-17	1
CCc1ccc(/C=N/NC(=O)c2ccoc2C)cc1	0	23	8	-9
